In the supplement of paper PMC11732987, “Enantioselective OTUD7B fragment discovery through chemoproteomics screening and high-throughput optimisation” (Communications Chemistry, 2025):

What was measured:
Assay in all cases: log2 ratio of Biotin-Ahx-Ub-VS probe labelling (fragment/DMSO); higher = less target engagement (more negative = stronger competition), active = hit call of the paper (q ≤ 0.05, log2 ratio ≤ -1)
Details in all cases: compound concentration: 200 uM; treatment time: 3 h
USP19 = molecular target: T1, USP19 (UniProt O94966)
T1 sequence (whole entry): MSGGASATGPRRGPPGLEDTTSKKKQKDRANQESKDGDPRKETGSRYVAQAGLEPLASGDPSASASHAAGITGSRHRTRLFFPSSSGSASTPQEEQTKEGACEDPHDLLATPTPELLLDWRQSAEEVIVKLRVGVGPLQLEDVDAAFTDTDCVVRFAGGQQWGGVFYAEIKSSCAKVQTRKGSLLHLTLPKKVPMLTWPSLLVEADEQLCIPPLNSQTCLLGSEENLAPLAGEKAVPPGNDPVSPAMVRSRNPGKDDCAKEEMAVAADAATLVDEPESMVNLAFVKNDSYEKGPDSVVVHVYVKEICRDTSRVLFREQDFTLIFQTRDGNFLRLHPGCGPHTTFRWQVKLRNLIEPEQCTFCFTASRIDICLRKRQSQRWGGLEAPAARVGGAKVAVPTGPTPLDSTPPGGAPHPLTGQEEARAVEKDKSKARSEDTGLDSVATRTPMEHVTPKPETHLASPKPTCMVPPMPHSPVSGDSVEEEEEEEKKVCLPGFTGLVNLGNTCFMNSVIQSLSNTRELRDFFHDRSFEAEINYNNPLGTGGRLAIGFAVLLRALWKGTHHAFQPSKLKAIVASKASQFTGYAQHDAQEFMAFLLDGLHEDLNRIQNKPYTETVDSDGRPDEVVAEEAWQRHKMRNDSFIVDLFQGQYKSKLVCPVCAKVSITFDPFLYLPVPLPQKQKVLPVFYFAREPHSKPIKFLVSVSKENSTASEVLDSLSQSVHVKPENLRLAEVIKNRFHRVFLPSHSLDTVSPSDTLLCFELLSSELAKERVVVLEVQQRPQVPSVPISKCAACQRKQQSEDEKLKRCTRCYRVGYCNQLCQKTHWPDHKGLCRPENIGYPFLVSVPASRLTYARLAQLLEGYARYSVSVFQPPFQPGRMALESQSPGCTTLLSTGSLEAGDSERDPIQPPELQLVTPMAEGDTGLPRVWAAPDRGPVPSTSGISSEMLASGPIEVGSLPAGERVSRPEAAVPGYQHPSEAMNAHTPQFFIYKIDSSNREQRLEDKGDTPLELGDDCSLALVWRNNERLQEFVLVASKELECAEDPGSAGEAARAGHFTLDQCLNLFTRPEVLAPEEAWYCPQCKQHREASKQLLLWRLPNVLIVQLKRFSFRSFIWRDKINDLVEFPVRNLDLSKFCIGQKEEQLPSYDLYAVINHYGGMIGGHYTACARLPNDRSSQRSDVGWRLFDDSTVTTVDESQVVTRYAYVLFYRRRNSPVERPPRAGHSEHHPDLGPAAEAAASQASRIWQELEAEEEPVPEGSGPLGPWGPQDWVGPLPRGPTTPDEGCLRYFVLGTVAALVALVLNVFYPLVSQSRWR
How it was run: (§1)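 Average log2 ratios of fragment over vehicle were obtained by unpaired t-test from global-median-normalised Spectronaut label-free quantities. Proteins with ≥2 unique peptides were included. HEK293T lysate (495 µg per sample) was treated in triplicate with fragment at 200 µM or vehicle for 3 h, then with Biotin-Ahx-Ub-VS at 0.5 µM final for 1 h, and labelled DUBs were NeutrAvidin-enriched and run by diaPASEF LC-MS/MS.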

USP24 = USP24 (UniProt Q9UPU5)
Sequence of USP24 (Q9UPU5 whole entry): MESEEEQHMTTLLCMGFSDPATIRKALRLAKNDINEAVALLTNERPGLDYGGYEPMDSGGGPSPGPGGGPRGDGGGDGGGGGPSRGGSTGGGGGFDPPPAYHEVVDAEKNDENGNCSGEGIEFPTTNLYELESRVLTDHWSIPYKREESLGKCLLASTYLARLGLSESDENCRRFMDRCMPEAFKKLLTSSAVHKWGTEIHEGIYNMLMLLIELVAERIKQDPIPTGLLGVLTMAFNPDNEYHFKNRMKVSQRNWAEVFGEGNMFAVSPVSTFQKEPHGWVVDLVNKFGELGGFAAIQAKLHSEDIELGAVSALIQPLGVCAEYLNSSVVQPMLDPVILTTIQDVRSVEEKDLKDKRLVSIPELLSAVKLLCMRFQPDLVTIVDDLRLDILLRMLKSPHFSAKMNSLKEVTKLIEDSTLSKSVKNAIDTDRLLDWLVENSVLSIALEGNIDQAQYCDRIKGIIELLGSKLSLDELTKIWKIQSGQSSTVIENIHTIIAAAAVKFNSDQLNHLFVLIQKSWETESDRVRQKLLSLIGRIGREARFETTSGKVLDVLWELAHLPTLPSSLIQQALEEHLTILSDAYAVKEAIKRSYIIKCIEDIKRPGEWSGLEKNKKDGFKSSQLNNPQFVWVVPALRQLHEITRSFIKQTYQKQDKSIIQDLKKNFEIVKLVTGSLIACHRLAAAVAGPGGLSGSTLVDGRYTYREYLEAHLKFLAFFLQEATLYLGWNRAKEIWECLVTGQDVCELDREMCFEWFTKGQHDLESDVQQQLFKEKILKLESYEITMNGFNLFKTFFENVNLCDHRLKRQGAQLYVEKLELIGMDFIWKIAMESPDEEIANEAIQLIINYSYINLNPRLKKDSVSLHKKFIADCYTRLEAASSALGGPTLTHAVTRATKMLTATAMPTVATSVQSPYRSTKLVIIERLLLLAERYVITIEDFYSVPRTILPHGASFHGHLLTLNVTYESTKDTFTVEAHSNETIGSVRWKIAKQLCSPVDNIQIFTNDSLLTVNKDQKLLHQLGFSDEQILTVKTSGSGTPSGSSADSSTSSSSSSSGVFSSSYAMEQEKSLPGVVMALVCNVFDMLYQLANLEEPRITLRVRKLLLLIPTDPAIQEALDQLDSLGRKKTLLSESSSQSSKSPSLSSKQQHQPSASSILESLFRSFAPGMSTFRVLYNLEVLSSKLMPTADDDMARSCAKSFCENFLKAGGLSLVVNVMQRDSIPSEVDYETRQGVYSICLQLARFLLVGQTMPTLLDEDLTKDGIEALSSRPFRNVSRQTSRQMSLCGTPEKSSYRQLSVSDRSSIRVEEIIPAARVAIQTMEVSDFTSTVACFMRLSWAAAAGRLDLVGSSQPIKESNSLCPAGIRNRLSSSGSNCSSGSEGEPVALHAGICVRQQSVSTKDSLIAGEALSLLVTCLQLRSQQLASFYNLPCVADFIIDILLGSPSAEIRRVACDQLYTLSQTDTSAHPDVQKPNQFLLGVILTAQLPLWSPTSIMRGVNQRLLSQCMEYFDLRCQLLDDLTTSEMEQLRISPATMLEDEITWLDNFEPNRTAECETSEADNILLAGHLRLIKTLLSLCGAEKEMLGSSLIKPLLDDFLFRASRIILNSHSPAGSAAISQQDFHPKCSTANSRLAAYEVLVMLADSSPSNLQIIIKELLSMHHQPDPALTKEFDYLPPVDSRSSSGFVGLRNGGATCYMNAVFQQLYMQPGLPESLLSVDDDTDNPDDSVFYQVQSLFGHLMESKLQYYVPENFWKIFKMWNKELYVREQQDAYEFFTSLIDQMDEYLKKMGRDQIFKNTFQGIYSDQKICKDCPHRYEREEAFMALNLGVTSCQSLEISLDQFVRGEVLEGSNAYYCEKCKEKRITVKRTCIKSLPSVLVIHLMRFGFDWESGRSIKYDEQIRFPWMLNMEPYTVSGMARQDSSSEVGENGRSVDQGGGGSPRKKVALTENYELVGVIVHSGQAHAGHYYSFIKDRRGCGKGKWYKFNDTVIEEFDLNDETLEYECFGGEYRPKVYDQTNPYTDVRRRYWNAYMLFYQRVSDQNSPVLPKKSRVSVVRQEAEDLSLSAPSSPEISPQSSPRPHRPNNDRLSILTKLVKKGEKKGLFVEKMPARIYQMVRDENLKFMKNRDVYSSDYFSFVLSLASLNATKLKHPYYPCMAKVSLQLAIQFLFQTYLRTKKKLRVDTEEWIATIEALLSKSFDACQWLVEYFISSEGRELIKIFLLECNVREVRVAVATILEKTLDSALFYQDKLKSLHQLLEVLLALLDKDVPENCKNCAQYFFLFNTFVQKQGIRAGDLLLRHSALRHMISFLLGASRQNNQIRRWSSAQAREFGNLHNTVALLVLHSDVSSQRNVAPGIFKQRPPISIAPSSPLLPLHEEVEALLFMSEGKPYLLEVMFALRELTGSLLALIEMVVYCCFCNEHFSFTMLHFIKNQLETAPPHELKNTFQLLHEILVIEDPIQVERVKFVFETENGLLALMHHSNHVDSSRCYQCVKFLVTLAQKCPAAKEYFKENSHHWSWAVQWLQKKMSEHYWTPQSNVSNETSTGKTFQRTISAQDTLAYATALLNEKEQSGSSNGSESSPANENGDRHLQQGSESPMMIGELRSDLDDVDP
How it was run: as §1

USP25 = molecular target: T2, USP25 (UniProt Q9UHP3)
T2 sequence (whole entry): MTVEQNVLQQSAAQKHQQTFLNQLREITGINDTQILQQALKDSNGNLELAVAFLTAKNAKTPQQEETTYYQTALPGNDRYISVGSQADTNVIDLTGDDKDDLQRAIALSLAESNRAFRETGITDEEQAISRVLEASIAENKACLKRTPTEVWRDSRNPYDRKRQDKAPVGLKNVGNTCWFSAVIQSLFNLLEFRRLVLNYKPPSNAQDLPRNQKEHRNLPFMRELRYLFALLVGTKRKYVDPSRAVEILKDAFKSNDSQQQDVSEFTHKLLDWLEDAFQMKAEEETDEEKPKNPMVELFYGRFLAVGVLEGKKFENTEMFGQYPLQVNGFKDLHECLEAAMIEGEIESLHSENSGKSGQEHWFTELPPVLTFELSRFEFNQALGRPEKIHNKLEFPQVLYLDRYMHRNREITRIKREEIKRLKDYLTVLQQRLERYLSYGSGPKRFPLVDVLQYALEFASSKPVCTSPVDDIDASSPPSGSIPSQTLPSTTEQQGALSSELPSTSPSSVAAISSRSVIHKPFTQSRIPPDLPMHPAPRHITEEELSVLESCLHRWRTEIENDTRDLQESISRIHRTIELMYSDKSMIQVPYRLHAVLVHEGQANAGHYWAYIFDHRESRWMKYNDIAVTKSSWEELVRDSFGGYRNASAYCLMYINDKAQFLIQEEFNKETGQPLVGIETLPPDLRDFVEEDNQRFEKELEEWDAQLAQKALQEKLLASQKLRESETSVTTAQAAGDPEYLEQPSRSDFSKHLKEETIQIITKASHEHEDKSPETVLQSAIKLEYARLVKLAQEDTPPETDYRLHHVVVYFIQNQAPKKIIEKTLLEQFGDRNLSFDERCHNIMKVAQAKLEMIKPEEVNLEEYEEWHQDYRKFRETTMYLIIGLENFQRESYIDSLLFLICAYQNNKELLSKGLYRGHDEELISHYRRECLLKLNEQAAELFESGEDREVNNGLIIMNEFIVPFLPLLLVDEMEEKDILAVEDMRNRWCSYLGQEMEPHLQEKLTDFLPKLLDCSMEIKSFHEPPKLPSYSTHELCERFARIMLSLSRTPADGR
How it was run: as §1

USP28 = molecular target: T3, USP28 (UniProt Q96RU2)
T3 sequence (whole entry): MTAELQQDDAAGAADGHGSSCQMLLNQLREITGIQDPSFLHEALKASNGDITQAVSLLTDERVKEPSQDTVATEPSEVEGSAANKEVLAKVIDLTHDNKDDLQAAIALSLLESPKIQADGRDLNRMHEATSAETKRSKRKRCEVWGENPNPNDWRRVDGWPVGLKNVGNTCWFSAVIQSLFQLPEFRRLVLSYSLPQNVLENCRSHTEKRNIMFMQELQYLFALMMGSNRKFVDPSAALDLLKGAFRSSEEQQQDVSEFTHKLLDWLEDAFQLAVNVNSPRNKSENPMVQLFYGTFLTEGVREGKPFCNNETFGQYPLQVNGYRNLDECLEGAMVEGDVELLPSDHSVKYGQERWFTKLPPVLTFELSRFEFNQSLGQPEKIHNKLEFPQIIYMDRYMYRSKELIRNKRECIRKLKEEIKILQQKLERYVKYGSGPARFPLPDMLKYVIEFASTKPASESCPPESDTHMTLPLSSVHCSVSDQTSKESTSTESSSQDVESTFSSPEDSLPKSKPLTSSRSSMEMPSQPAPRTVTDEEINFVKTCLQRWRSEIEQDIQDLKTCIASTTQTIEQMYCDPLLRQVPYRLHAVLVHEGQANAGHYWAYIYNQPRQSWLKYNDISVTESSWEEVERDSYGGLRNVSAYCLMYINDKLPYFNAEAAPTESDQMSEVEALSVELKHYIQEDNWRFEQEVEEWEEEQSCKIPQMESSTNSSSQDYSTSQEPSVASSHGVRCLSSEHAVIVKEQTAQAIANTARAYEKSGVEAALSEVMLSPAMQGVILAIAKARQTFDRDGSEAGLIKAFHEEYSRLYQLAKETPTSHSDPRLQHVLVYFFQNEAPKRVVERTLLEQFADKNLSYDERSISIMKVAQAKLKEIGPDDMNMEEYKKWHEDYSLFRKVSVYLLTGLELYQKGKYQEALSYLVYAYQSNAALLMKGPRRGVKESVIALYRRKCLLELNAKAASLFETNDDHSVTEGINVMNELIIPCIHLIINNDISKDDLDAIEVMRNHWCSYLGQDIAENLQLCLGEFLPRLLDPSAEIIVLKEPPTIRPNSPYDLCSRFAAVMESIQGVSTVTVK
How it was run: as §1

Measured: log2 ratio of Biotin-Ahx-Ub-VS probe labelling

O=C(CCl)N1CCC2(CCC(O)CC2)CC1
inactive: USP19 0.0572 | USP24 -0.133 | USP25 -0.0651 | USP28 -0.372
